Here are results for ten compounds from PubChem BioAssay (NCI).

Structures are written as SMILES. About 83,000 compounds went through this panel and 20% of them were active in at least one assay; those are over-represented in the sample as a whole.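 Testing used 96-well plates and a 48-hour single-concentration exposure. Example: -40 means 40% of the starting cells died.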 Values without a mark were called inactive. Activity calls are given as the source filed them. Rule for the calls: active = growth percent below 10; inactive = the rest.

What all share (experiment): NCI-60 one-dose screen, 48 h (100 = growth as untreated, 0 = no growth, -100 = all killed)
Settings in all cases: 10 µM unless noted

Assay [1] relates to RPMI-8226 leukemia.
In assay [2] the test system is OVCAR-8 ovarian.
The test system of assay [3] is OVCAR-5 ovarian.
Assay [4] deals with OVCAR-4 ovarian.
For assay [5], the system named is SK-OV-3 ovarian.
Assay [6] deals with IGROV1 ovarian.
The subject of assay [7] is OVCAR-3 ovarian.
The test system of assay [8] is HS 578T breast.
For assay [9], the system named is NCI/ADR-RES ovarian.
Assay [10] relates to T-47D breast.
Assay [11] concerns BT-549 breast.
The test system of assay [12] is MDA-MB-435 melanoma.
The test system of assay [13] is SW-620 colon.
In assay [14] the test system is MCF7 breast.
Assay [15] concerns HCT-116 colon.
Assay [16] relates to HCC-2998 colon.
Assay [17] concerns KM12 colon.

Regarding `CC(C)(Sc1cc(C(C)(C)C)c(O)c(C(C)(C)C)c1)Sc1cc(C(C)(C)C)c(OC(=O)CCC(=O)O)c(C(C)(C)C)c1`, the growth in [1] is 30.3%; in assay [2], 41.3%; in assay [3] it was 87%; in assay [4], 67%; in assay [5] it was 80.3%; in assay [6], 55.9%. The growth in [7] is 46.8%; in assay [8] it was 67.4%; in assay [9] it was 61.5%; in [10] it was 31.4%; in assay [11] it was 54.8%; in [12], 47.2%. For the same compound, the growth is 44.9% in assay [13]; 35.8% in [14]; 28.3% in assay [15]; 42.9% in assay [16]; 33.3% in assay [17].

As to `O=S(=O)(Nc1ccc2ccccc2c1)c1ccc(-c2cnc(C3CC3)o2)cc1`, the growth in assay [1] is 12%; in [2], 24.6%; in assay [3], 48%; in assay [4], 70.4%; in assay [5], 32.7%; in assay [6], 39.1%. The growth in [7] was 1.73% (active); in [8], 13.4%; in [9], 9.69% (active); in assay [10], 29.8%; in assay [11], 62.6%; in [12], -30.2% (active). Besides, the growth was 24.3% in assay [13]; 22.1% in [14]; 25.4% in [15]; 64.3% in assay [16]; 24.7% in assay [17].

In the case of `Cc1cccc(-c2nc(C(C)C)sc2-c2ccnc(NCCCNS(=O)(=O)c3ccc(Cl)cc3)c2)c1`, the growth is 69.2% in assay [1]; 81.4% in [2]; 95.3% in assay [3]; 82.8% in [4]; 72.9% in [5]; 70.5% in assay [6]. In addition, the growth in assay [7] was 76.8%; in assay [8], 82%; in [9], 58.9%; in assay [10] it was 52.5%; in assay [11] it was 74.8%; in assay [12], 80%. The growth is 56.6% in [13]; 53.8% in assay [14]; 54.4% in assay [15]; 75.2% in assay [16]; 58.1% in assay [17].

Take `O=C(Nc1cc(Cl)ccc1O)c1ccccc1Nc1ccnc(C(F)(F)F)c1`: the growth in [1] is -21.5% (active); in [2], 10.6%; in assay [3], 68.6%; in assay [4] it was 19.8%; in [6], 1.77% (active); in assay [7], -6.87% (active). Besides, the growth in assay [8] was -2.86% (active); in assay [9] it was -2.27% (active); in assay [10], 0.662% (active); in assay [11] it was 33.2%; in [12] it was 29.1%; in [13] it was 15%. For the same compound, the growth in assay [14] is 8.95% (active); in assay [15], 2.14% (active); in assay [16], 3.95% (active); in assay [17], 7.26% (active).

With `c1ccc(Cn2cc3c(c2-c2ccccc2)CCc2cnoc2-3)cc1`, the growth in [1] was 46.7%; in assay [2], 84.5%; in assay [3], 96%; in assay [4] it was 86.2%; in assay [5], 88%; in assay [6], 76.6%. The growth in assay [7] was 56.7%; in [8], 71.5%; in assay [9], 40.6%; in [10] it was 67%; in assay [11], 64.1%; in assay [12], 13.5%. The growth is 24.1% in [13]; 51.3% in assay [14]; 44.5% in [15]; 58.5% in assay [16]; 27.7% in assay [17].

Regarding `c1csc(-c2cn3nc(-c4c[nH]c5ccccc45)sc3n2)c1`, the growth in assay [1] is 17.1%; in assay [2] it was 29.2%; in assay [3], 37.1%; in [4], 45%; in [5], 26.4%; in [6], 30.6%. For the same compound, the growth in assay [7] was -7.97% (active); in assay [8] it was 29.1%; in [9], 12%; in [11], 38%; in assay [13] it was 22.5%; in assay [14], 13%. The growth in [15] is 14.7%; in assay [16] it was 52.4%; in assay [17] it was 23.8%.

For `c1ccc(-c2ccc3c(c2)C2(CCNCC2)CN3)cc1`, the growth in assay [1] is 97.5%; in assay [2], 99.2%; in assay [3] it was 98.1%; in assay [4], 91.5%; in assay [5] it was 79.4%; in [6], 73%. Besides, the growth in assay [7] was 86.2%; in assay [8], 93.6%; in assay [9], 94.3%; in assay [10], 80.3%; in assay [11], 99.3%; in assay [12], 106%. In addition, the growth in assay [13] is 93.6%; in [14], 80.2%; in assay [15], 87.1%; in [16], 103%; in [17], 87.7%.

`C/C(=N\Nc1ccccc1)c1ccc(NC2=CC(=O)c3ccccc3C2=O)cc1`: the growth in [1] was 64.3%; in assay [2], 59.8%; in [3], 72.5%; in [4], 43%; in assay [5], 65.3%; in [6], 50.8%. Moreover, the growth is 15.4% in assay [7]; 65.5% in assay [8]; 38.8% in assay [10]; 76.3% in assay [11]; -80.3% (active) in [12]; 48.4% in assay [13]. For the same compound, the growth in assay [14] was 30.4%; in assay [15], 51%; in assay [16], 77.9%; in assay [17], 43.7%.

Regarding `Cc1c(O)cc(-c2cnc(N/N=C/c3ccccc3)s2)c(O)c1C`, the growth was 51.5% in assay [1]; 110% in assay [3]; 63.5% in assay [4]; 102% in assay [5]; 83.8% in assay [6]; 95.5% in [7]. For the same compound, the growth was 91.2% in assay [8]; 93.6% in [9]; 72.8% in assay [11]; 95.5% in assay [12]; 113% in assay [13]; 72.3% in assay [14]. The growth is 96.2% in assay [15], 131% in [16] and 90.7% in [17].

As to `CC(C)(C)c1ccc(C(=O)N/N=C/c2ccc(O)cc2O)cc1`, the growth in assay [1] is 28.6%; in [2], 17.4%; in assay [3] it was 34.4%; in [4], 22%; in assay [5], 23.2%; in [6] it was 20%. Moreover, the growth in assay [7] is 12.1%; in assay [8], 38.1%; in assay [9] it was 5.92% (active); in assay [10] it was 33.1%; in assay [11], 32%; in assay [12], 34.3%. In addition, the growth in [13] is 30%; in assay [14], 8.44% (active); in [15], 23.4%; in assay [16], 19.4%; in assay [17], 12.5%.
